# G9a block – qHTS Assay for Inhibitors of Histone Lysine Methyltransferase G9a. AID 504332, 2011. G9a H3K9 monomethylation, AlphaScreen, 2 h. Histone-lysine N-methyltransferase EHMT2 (Homo sapiens), Q96KQ7. Potency, µM (top dose mostly 102 µM), for the others: at the top dose activity, negative = inhibition, hits mostly inhibitors. 8.8% of 350,000 active; further: on the % scale 0 is the no-effect control and ±100 the full control effect; nearly all actives have a fitted effect of over 75% in size
# Target sequence (Q96KQ7 913-1193 limits assumed): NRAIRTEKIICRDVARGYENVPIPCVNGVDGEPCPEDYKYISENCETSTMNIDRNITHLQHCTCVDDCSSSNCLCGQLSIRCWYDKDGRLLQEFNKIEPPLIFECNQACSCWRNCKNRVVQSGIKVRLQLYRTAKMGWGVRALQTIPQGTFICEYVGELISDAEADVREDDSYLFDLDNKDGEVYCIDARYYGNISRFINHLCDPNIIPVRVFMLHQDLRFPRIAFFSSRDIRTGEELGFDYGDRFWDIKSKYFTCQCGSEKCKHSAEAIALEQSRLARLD
#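 Signal arises when biotinylated H3K9 peptide, once monomethylated, bridges streptavidin donor and antibody-captured acceptor beads. Enzyme at 20 nM was preincubated 15 min with test compounds; peptide 500 nM and SAM 20 uM then reacted for 2 h.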
# JMJD2A Tudor – qHTS Assay for Inhibitors of JMJD2A-Tudor Domain; Potency, µM (series often up to 114 µM), for the others: top-dose activity change, negative = inhibition, actives largely listed as inhibitors; AlphaScreen JMJD2A-Tudor / H3K4me3 peptide binding; 4.4% of 390,000 active; Lysine-specific demethylase 4A (Homo sapiens), O75164; further: on the % scale 0 is the no-effect control and ±100 the full control effect; nearly all actives have a fitted effect of over 50% in size
# Sfp PPTase inh – qHTS Assay for Inhibitors of Bacillus subtilis Sfp phosphopantetheinyl transferase (PPTase); Potency, µM, without a hit: largest response in the series, negative = inhibition, actives largely listed as inhibitors; 3.5% of 310,000 active; AID 1490, 2009; Biochemical Sfp PPTase activity, qHTS; 4'-phosphopantetheinyl transferase ffp (Bacillus subtilis), Q9F4F7;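 further: the enzyme is Sfp with the accession as filed and its product quenches rhodamine fluorescence; 0% = enzyme reaction without inhibitor and -100% = no enzyme wells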
#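 With Hepes-Na pH 7.6 buffer containing 10 mM MgCl2, Sfp (15 nM) modified BHQ-2-YbbR (12.5 uM) using rhodamine-CoA (5 uM). Two reads 30 minutes apart at 525/598 nm yielded each well's rate.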
# BAZ2B inh – qHTS Assay for Inhibitors of BAZ2B. AlphaScreen BAZ2B-H3K14Ac peptide displacement. Potency, µM (top dose mostly 114 µM), for inactives: top-dose activity change, negative = inhibition, usual class: inhibitors. 4.4% of 360,000 active; further: on the % scale 0 is the no-effect control and ±100 the full control effect; nearly all actives have a fitted effect of over 60% in size
#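 Multi-concentration screen (max 110 uM) measuring displacement of acetylated histone H3 peptide from BAZ2B by AlphaScreen, using 50 nM protein, 50 nM peptide and 10 ug/mL streptavidin donor plus Ni-chelate acceptor beads.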
# HP1b chromo inh – HTS for Inhibitors of HP1-beta Chromodomain Interactions with Methylated Histone Tails; AlphaScreen HP1-beta / biotin-H3K9me3 peptide binding; 0.56% of 390,000 active; Chromobox protein homolog 1 (Homo sapiens), P83916; Potency, µM (top dose mostly 114 µM), for inactives: at the top dose activity change, negative = inhibition, most hits filed as inhibitors; further: nearly all actives have a fitted effect of over 70% in size
# Target sequence (P83916 whole entry, looked up): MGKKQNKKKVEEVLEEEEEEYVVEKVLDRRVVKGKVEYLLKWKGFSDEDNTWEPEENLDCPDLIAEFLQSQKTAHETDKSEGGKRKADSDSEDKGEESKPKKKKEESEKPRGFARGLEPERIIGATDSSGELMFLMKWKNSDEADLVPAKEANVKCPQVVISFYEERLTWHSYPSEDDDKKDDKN
#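 Compound inhibition of the preformed complex between 50 nM HP1-beta and 50 nM biotinylated H3K9me3 peptide was read by AlphaScreen. Buffer was PBS pH 7.4 with 0.01% Tween-20. Incubations ran 30 min at room temperature, with 10 ug/mL donor/acceptor beads.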
# PLK1 PBD inh – qHTS for Inhibitors of PLK1-PDB (polo-like kinase 1 - polo-box domain): Primary Screen. Serine/threonine-protein kinase PLK1 (Homo sapiens), P53350. Plk1 PBD binding of FITC phosphopeptide, fluorescence polarization. Potency, µM, inactives show max response, negative = inhibition, usual class: inhibitors. 2.8% of 360,000 active; further: series mostly up to about 57 µM; on the % scale 0 is the no-effect control and ±100 the full control effect; nearly all actives have a fitted effect of over 65% in size
# Starred values were filed as active, the others as inactive; u = inconclusive; x = not tested or not shown; [ ] = another dose, or the depositor's remark. An excerpt weighted towards active compounds, which were near 12% of everything screened. The call rests on the fitted dose curve; in most records, active means well fitted curve in the direction sought with a large enough effect; inconclusive means small, poorly fitted or top-dose-only effect, or another doubt; inactive means no such curve, though single readings can be large; an effect the other way counts as inactive or inconclusive. Potency means the concentration at half of the fitted maximal effect.
SMILES,G9a block,JMJD2A Tudor,Sfp PPTase inh,BAZ2B inh,HP1b chromo inh,PLK1 PBD inh
CC(=O)c1cccc(N=Cc2c(O)ccc3ccccc23)c1,1.58µM*,70.8µM*,10.7%,u,-10.4%,u
O=C1CCC2(CCCCC2)N1,x,-3.4%,x,x,40.5%,-2.4%
Cc1sc2c(c1C)C(=O)NC(c1cccc(O)c1)N2 (stereo not drawn),44.7µM*,x,39.8µM*,-8.3%,x,x
Cc1sc2c(c1C)CN(C(C)(C)C)CN2C(=O)c1ccccc1,50.1µM*,-1.5%,-6.8%,u,21.7%,-6.0%
COC(=O)N1CCC2(CCN(Cc3nccs3)CC2)CC1,-10.3%[12.7 µM],x,21.2%,x,x,x
O=C(CS(=O)(=O)c1ccc(Cl)cc1)Nc1nc2ccc(Br)cc2s1,u,-11.0%,x,-10.5%,49.6%,x
C/C(Cn1nnc([N+](=O)[O-])n1)=N\NC(=O)c1ccccc1O,-4.7%,44.7µM*,-6.9%,1.9%,8.8%,29.9µM*
Oc1c(CN2CCOCC2)cc(CN2CCOCC2)c(O)c1O,x,11.2µM*,x,x,6.31µM*,1.68µM*
O=C(Nc1ccc2nc(SCC(=O)N3CCCC3)sc2c1)c1cccc(Br)c1,-23.5%[59 µM],-14.6%,x,-16.0%,14.9%,x
COc1cc(/C=N/NC(=O)C(Cc2c[nH]c3ccccc23)NC(=O)OCc2ccccc2)cc([N+](=O)[O-])c1O (stereo not drawn),8.91µM*,39.8µM*,-12.4%,44.7µM*,u,u
O=C(NCc1ccccn1)c1ccc(=O)oc1,3.16µM*,8.91µM*,89.1µM*,6.31µM*,18.4%,0.6%
Cc1[nH]c(N=Nc2ccccc2)nc1N=Nc1ccccc1,7.94µM*,7.94µM*,-17.9%,6.31µM*,u,-0.9%
COc1ccc(-c2nc3sc(CCNC(=O)Cc4ccc(F)cc4)c(C)n3n2)cc1,-12.6%[59 µM],-11.7%,x,-1.3%,38.0%,x
Cc1c(C(=O)N2CCOCC2)sc(NC(=O)C(C)C)c1C#N,-1.0%,4.7%,17.6%,6.0%,30.6%,-1.0%
O=C(Nc1ccc(F)cc1)N1CCc2ccccc2C1,x,u,-12.7%,-4.5%,-19.1%,21.2µM*
Cc1cccc(NC(=O)/C(C#N)=C\c2ccc(C(=O)O)cc2)c1,-46.0%,5.4%,35.5µM*,-18.3%,32.5%,-27.7%
COc1ccc(Cc2nnc(SCc3ccc([N+](=O)[O-])cc3)o2)cc1,-7.1%,-35.0%,5.0%,u,u,-26.2%
O=c1ccn(C2OC(COP(=O)(O)OP(=O)(O)OP(=O)(O)O)C(O)C2O)c(=O)[nH]1 (stereo not drawn),x,x,-1.6%,x,x,x
Cc1cccc(C)c1NC(=O)CN(C)C(=O)c1ccc(N2C(=O)CCC2=O)cc1,u,-11.0%,x,10.8%,25.7%,-2.2%
C/C(=N\Nc1cccc(C(=O)O)c1)c1ccc(Cl)s1,22.4µM*,u,-6.8%,u,-2.9%,u
O=C(Nc1ccc2oc(-c3cccc4ccccc34)nc2c1)c1ncn[nH]1,-26.5%[59 µM],9.3%,-6.6%,-10.2%,44.7%,-4.2%
O=C(CSc1cccc[n+]1[O-])N1CCc2ccccc21,56.2µM*,-2.0%,10.5%,0.4%,32.2%,-9.2%
O=C1C2C3C=CC(O3)C2C(=O)N1N=Cc1cccc2ccccc12 (stereo not drawn),x,-31.0%,x,x,8.7%[57 µM],-3.1%
CSc1nnnn1-c1ccc(Cl)cc1,x,8.9%,-16.0%,9.3%,31.1%,2.6%
O=C(O)CC1S/C(=N/N=C/c2ccccn2)NC1=O (stereo not drawn),-4.2%,79.4µM*,16.1%,44.7µM*,58.7%,-5.7%
Oc1ccc2ccccc2c1CNc1ccccn1,8.91µM*,-18.1%,-4.8%,-13.4%,28.0%,u
